Screening results (PubChem BioAssay)
JMJD2A Tudor inh – blocks the human JMJD2A Tudor domain | O75164 | AlphaScreen JMJD2A-Tudor / H3K4me3 peptide binding | Potency, µM (titrated, usually from 114 µM), for the others: at the highest dose activity change, negative = inhibition, actives largely listed as inhibitors | 390,000 compounds, 4.4% hits | AID 504339; also: % is scaled to controls: 0 for no effect and ±100 for the full control effect; nearly all actives have a fitted effect of over 50% in size
BAZ2B block – BAZ2B (human) inhibition | Q9UIF8 | AlphaScreen BAZ2B-H3K14Ac peptide displacement | Potency, µM (series often up to 114 µM), for the others: at the top dose activity change, negative = inhibition, most hits filed as inhibitors | 360,000 compounds, 4.4% hits | AID 504333; also: % is scaled to controls: 0 for no effect and ±100 for the full control effect; nearly all actives have a fitted effect of over 60% in size
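AlphaScreen luminescence quantifies BAZ2B engagement of H3K14Ac peptide; the protein and biotinylated peptide are both at 50 nM final, buffer PBS pH 7.4 with 0.01% Tween-20, all steps at room temperature.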
Sfp PPTase inh – Sfp phosphopantetheinyl transferase inhibition; Q9F4F7; Biochemical Sfp PPTase activity, qHTS; Potency, µM, for inactives: largest response in the series, negative = inhibition, most hits filed as inhibitors; 310,000 compounds, 3.5% hits; AID 1490;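 also: the enzyme is Sfp with the accession as filed and its product quenches rhodamine fluorescence; 0% = enzyme reaction without inhibitor and -100% = no enzyme wells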
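Sfp 15 nM + cpd, 15 min RT; start w/ rhodamine-CoA 5 uM, BHQ-2-YbbR 12.5 uM (final); 50 mM Hepes pH 7.6, 10 mM MgCl2, 0.01% NP-40, 0.01% BSA; read 525/598 nm at 0 and 30 min.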
G9a inh – G9a (human) methyltransferase inhibition; Potency, µM (titrated, usually from 102 µM), without a hit: at the top dose activity, negative = inhibition, most hits filed as inhibitors; 350,000 compounds, 8.8% hits; G9a H3K9 monomethylation, AlphaScreen, 2 h; also: % is scaled to controls: 0 for no effect and ±100 for the full control effect; nearly all actives have a fitted effect of over 75% in size
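Using a bead-based AlphaScreen, monomethylated H3K9 product from 2 h room-temperature reactions (G9a 20 nM, peptide 500 nM, SAM 20 uM) was detected with 0.5 ug/mL rabbit anti-H3K9me1 antibody.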
PLK1 PBD inh – PLK1 (human) polo-box domain binding inhibition; P53350; Plk1 PBD binding of FITC phosphopeptide, fluorescence polarization; Potency, µM, inactives show max response, negative = inhibition, usual class: inhibitors; AID 720504; 360,000 compounds, 2.8% hits; also: series mostly up to about 57 µM; % is scaled to controls: 0 for no effect and ±100 for the full control effect; nearly all actives have a fitted effect of over 65% in size
HP1b chromo inh – inhibitors of HP1-beta chromodomain binding to methylated histone tails; P83916; AlphaScreen HP1-beta / biotin-H3K9me3 peptide binding; Potency, µM (series often up to 114 µM), for the others: at the top dose activity change, negative = inhibition, hits mostly inhibitors; 390,000 compounds, 0.56% hits; AID 540317; also: nearly all actives have a fitted effect of over 70% in size
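HP1-beta protein (50 nM final) preincubated 30 min at room temperature with biotinylated H3(1-18)K9me3 peptide (50 nM) in PBS pH 7.4, 0.01% Tween-20, then compound added for 30 min. AlphaScreen streptavidin donor/nickel chelate acceptor beads (10 ug/mL final), 30 min dark, luminescence read.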
The depositor's hits bear a star; ? = inconclusive; . = not tested or not shown; [ ] = dose if it differs, or a comment. Only some compounds are listed: those with a hit (about 12% of all), similar ones and a draw of the others. Calls follow the shape of the dose curve; as a rule, active = well fitted curve in the direction sought with a large enough effect; inconclusive = small, poorly fitted or top-dose-only effect, or another doubt; inactive = no such curve, though single readings can be large; an effect the other way counts as inactive or inconclusive. Potency is read from the fitted curve at half-maximal effect.

SMILES	JMJD2A Tudor inh	BAZ2B block	Sfp PPTase inh	G9a inh	PLK1 PBD inh	HP1b chromo inh
C#CCCCC(=S)Nc1ccccc1	.	.	4%	.	.	.
CC(C)CCNC(=O)c1ccc2c(SCC(=O)O)c3c(nc2c1)CCCC3	-18%	0%	0%	?	0%	12%
c1ccc(-c2ccc3c(c2)c2c4n3CCN=C4CCC2)cc1	56µM*	?	?	20µM*	30µM*	-23%
O=C(Nc1nnc(-c2ccco2)o1)c1ccc(Cl)s1	0%	?	32%	79µM*	4%	56%
Cc1ccccc1NC(=O)CSc1nc(N)c2c3c(sc2n1)CSC(C)(C)C3	-25%	?	-4%	?	-4%	79µM*
Oc1c(Br)cc(Br)c2cccnc12	40µM*	.	19%	-41%[2.33 µM]	-23%	30%
CC#CCN1c2ccccc2[C@]23C[C@@H](C(=O)OC)N(S(=O)(=O)c4cccs4)C2=NC(C(=O)OC)=C(C(=O)OC)[C@H]13	.	.	-5%	.	.	.
COC(=O)C1=C(C)N(Cc2ccc(C)cc2)C(=O)/C1=C\c1cc(OC)c(OC)c(OC)c1	11µM*	40µM*	-16%	25µM*	-5%	-22%
Brc1ccc([C@H]2C=C[C@H]3CCCN4CC[C@H]2[C@@H]3[C@]42CO2)cc1	.	.	.	.	-10%	.
CCN1C(=O)/C(=C\c2ccco2)C(C(=O)OC)=C1C	?	?	6%	?	-3%	-14%
Cc1cc(/C=C2/NC(=O)NC2=O)c(C)n1-c1ccc(N2CCOCC2)cc1	?	?	-1%	45µM*	-20%	?
CCc1ccc(OCC(=O)NC(=S)Nc2ccc(F)cc2)c(Br)c1	-17%	3%[57.1 µM]	18%	7%	-1%	29%
COc1ccc(NS(=O)(=O)c2ccc3c(c2)OCCO3)cc1OC	-11%	-3%	11%	?	2%	17%
Cc1nc(SCC(=O)c2cccs2)c2oc3ccccc3c2n1	7%	11%	79µM*	14%[12.7 µM]	-2%	39%
COC(=O)c1cnc(N2CCN(c3ccccc3F)CC2)c2ccccc12	90%	37%	.	78%[59 µM]	.	117%[57 µM]
CCc1ccc(Nc2cc(C)nc3nc(Cc4ccc(Cl)cc4)nn23)cc1	-13%	-18%	.	0%[59 µM]	.	37%
CCC(=O)NC(=S)Nc1ccccc1C(=O)OC	-12%	5%	0%	?	-12%	19%
CCOCCCNCc1cccc(OC)c1	3.5µM*	?	-15%	4µM*	0%	-52%
COc1ccc(OC)c(NC(=O)CSc2nnc3ccc4ccccc4n23)c1	-16%	-12%	.	?	.	-6%
S=c1sc2c(N3CCN(Cc4ccccc4)CC3)ncnc2n1-c1ccccc1	5%	-7%	10%	-3%	0%	6%
Cc1c(-c2ccccc2)c(=O)oc2c(CN3CCCC3)c(O)ccc12	-18%	8%	.	8%[59 µM]	.	15%[57 µM]
CCOC(=O)CC(=O)CSc1nc2c(cc1C#N)CCCCCC2	5%	5%	-17%	-9%	-12%	75%
Cc1ccc(CNC(=O)c2cc3c(-c4ccc(Cl)cc4)nn(C)c3s2)o1	-12%	0%	?	50µM*	-9%	31%
COc1cccc(N=Cc2nc(-c3ccccc3)oc2OC(C)=O)c1	-11%	-2%	-16%	50µM*	?	26%
COc1ccc(CN(C(=O)c2ccc(OCC(C)C)cc2)C2CCS(=O)(=O)C2)cc1 (stereo not given)	-26%	?	.	-26%[59 µM]	.	2%
SMILES	JMJD2A Tudor inh	BAZ2B block	Sfp PPTase inh	G9a inh	PLK1 PBD inh	HP1b chromo inh
CCOC(=O)CC(=O)CSc1nc2sc(C)cc2c(=O)n1Cc1ccco1	-35%	-10%	0%	-19%[12.7 µM]	-6%	13%
CCN(C(=O)Cn1cnc2onc(-c3ccc(F)cc3)c2c1=O)c1ccc(OC)cc1	-12%	7%[57.1 µM]	.	-20%[59 µM]	.	37%
CCOc1ccc(/C(O)=C2/C(=O)C(=O)N(CC3CCCO3)C2c2ccco2)cc1 (stereo not given)	79µM*	2%	-9%	?	0%	18%
CCOc1ccc(/C=N/Nc2ccccn2)cc1OC	?	.	56µM*	-9%	?	-14%
CC1CCN(S(=O)(=O)c2cccc(-c3nnc(-c4cccnc4)o3)c2)CC1	28µM*	0%	17%	22%[59 µM]	15µM*	-10%
COc1ccc(S(=O)(=O)Nc2cc3c4c(c2)C(C)C(=O)N4CCC3)cc1OC (stereo not given)	-14%	9%	.	45µM*	-10%	9%
CC1Cc2ccccc2N1C(=O)c1cccnc1 (stereo not given)	-2%	4%	-5%	50µM*	1%	19%
CC1C(=O)OC2C(O)C34C5CC(C(C)(C)C)C36C(OC(=O)C6O)OC4(C(=O)O5)C12O (stereo not given)	.	.	4%	.	.	.
O=C(Nc1ccccc1)c1ccc(N2CCN(c3ccccc3)CC2)c(S(=O)(=O)N2CCOCC2)c1	16%	79µM*	2%	16%	-4%	19%
N#CCCn1cc(/C=C2\NC(=S)N(c3ccccc3)C2=O)c(-c2ccc(-c3ccccc3)cc2)n1	-25%	-18%	25%	14%[59 µM]	-14%	18%
CC1CCCN(CCSc2ccc(Cl)cc2)C1 (stereo not given)	?	-36%	5%	11µM*	-20%	?
Cc1ccc(/C=N/n2c(C)nnc2C)o1	?	-5%	-6%	23%[59 µM]	21µM*	2%
